Activation (% of control) data for 65 compounds are collected here from PubChem BioAssay AID932 (The Scripps Research Institute Molecular Screening Center, 2007).

Hit rate of the full screen: of about 200,000 compounds, about 5,100 (2.5%) were called active. Shown is part of a subset that was picked to be rich in actives. Unmarked numbers belong to inactive results.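 Rule for the calls: active = activation above the screen-wide mean activation plus 3 SD (cut at about 130% in these data); inactive = the rest.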

A short description of the assay: potentiators of IFN-gamma driven STAT1 reporter – cell-based, HTS, luciferase reporter, primary screen (AID 932).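 Note: raw ratio to IFN-gamma control signal so 100% means no change and 0% no light.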 The settings on record: NIH 3T3 STAT1-luciferase reporter, luminescence, at 5.5 µM, hits give high values, 100% = IFN-gamma alone, no compound. (In a reporter assay the amount or activity of a reporter protein is the signal.)
As to `COC(=O)c1ccc(NCC(=O)N2CCCCCC2)cc1`, the activation (% of control) was 114%. Take `Cc1cc(C)c(C#N)c(N2CCC(C(N)=O)CC2)n1`: the activation (% of control) is 98.4%. On to `O=C(c1cc(-c2ccccc2O)on1)N1CCCC1`, for which the activation (% of control) is 108%. Regarding `O=C(NCc1cccs1)c1cc(-c2ccccn2)nc2ccc(Br)cc12`, the activation (% of control) was 106%. Consider `Cc1cccc(NC(=O)Nc2ccc3c(c2)OCO3)n1`, for which the activation (% of control) was 168% (active). Turning to `Cc1ccc(NC(=O)OCc2cncs2)cc1`, the activation (% of control) is 118%. Regarding `O=C(Nc1ccccc1)c1ccccc1NC(=O)C(F)(F)F`, the activation (% of control) is 93.5%. For `COc1ccc(NC(=O)c2ccc(OC)cc2)cc1`, the activation (% of control) was 140% (active). Turning to `O=C(NCc1ccncc1)NC12CC3CC(CC(C3)C1)C2`, the activation (% of control) was 94.6%.

For the compound `Cc1nc(C)c(-c2csc(NCCc3ccccc3)n2)s1`, the activation (% of control) was 102%. For the compound `O=C(/C=C/c1ccccc1)c1ccoc1`, the activation (% of control) is 98%. On to `O=C(Nc1ccn(Cc2ccccc2)n1)c1n[nH]c([N+](=O)[O-])c1Cl`, for which the activation (% of control) is 121%. Under `CCCCCC(=O)Nc1ccc(S(=O)(=O)Nc2ccc(Cl)nn2)cc1` stands 102%. `Cc1ccc(NC(=S)N(CCCN2CCCC2)Cc2cccn2Cc2ccc(Cl)cc2)cc1`: the activation (% of control) is 85.3%.

Take `COc1ccc(CC(=O)NCc2nnc(SCC(=O)Nc3nccs3)n2C)cc1`: the activation (% of control) was 91.2%.

Turning to `CCN(CC)C(=O)c1sc2nc(-c3ccccc3)ccc2c1N`, the activation (% of control) is 146% (active). For the compound `CNC(=O)CSc1nnnn1-c1ccc(C)cc1C`, the activation (% of control) is 97.7%. On to `C=CCn1c(SCC(N)=O)nnc1-c1cc2c(s1)CCC(CC)C2` (stereo not given), for which the activation (% of control) is 121%.

With `CC1CCN(C(=S)c2ccc(-c3ccc(Cl)cc3Cl)o2)CC1`, the activation (% of control) was 85.7%.

As for `O=C(Nc1ccccc1)c1ccc2c(c1)OCO2`, the activation (% of control) was 110%. Consider `COc1ccc(-c2noc(COc3ccc(Cl)c(C)c3)n2)cc1`, for which the activation (% of control) was 93.9%.

On to `Cc1ccc2nc(-c3ccc(NC(=O)CN(C)S(=O)(=O)c4ccccc4)cc3)sc2c1`, for which the activation (% of control) is 102%. On to `COc1ccc(C(=O)NCc2nnc(SCCOc3ccccc3)n2C)cc1`, for which the activation (% of control) was 102%.

As for `COc1cc(C(=O)N2C(=O)c3cccc(N)c3C2=O)cc(OC)c1OC`, the activation (% of control) is 104%. Regarding `Cc1ccc(NC(=O)c2oc3ccccc3c2C)c([N+](=O)[O-])c1`, the activation (% of control) is 100%.

On to `Cc1cc2nc(SCCN3CCOCC3)[nH]c2cc1C`, for which the activation (% of control) was 152% (active). With `COc1ccc2c(c1)CC[C@@H]1[C@@H]2CC[C@]2(C)C(=O)CC[C@@H]12`, the activation (% of control) is 106%. `Cc1cc(C)cc(C(=O)NC2C(=O)N3C(C(=O)O)=C(CSc4nnc(C)s4)CSC23)c1` (stereo not given): the activation (% of control) was 93.1%.

In the case of `CCC(CC)c1nnc(NC(=O)c2nn(C)c(=O)c3ccccc23)s1`, the activation (% of control) is 102%. For the compound `CCOC(=O)c1cc(NC(=O)c2cccnc2)cc(C(=O)OCC)c1`, the activation (% of control) is 96.5%. Turning to `CCn1cc(CN2CCCC(CNS(=O)(=O)Cc3ccccc3)C2)cn1` (stereo not given), the activation (% of control) was 89.7%. As for `Clc1cccc(CN2COc3c(cc(Cl)c4cccnc34)C2)c1`, the activation (% of control) was 94.3%.

`COc1ccc(-c2nc3n(c2Br)CCC3)cc1`: the activation (% of control) is 131% (active). In the case of `CC(C)(C)C(=O)c1cnc(Nc2ccccc2)s1`, the activation (% of control) was 156% (active). For the compound `CC(C)OC(=O)CN1CCN(c2ccc(Cl)cc2)CC1`, the activation (% of control) was 92.2%. Under `O=C(OCC(=O)N1CCCC1)c1ccco1` stands 104%. Regarding `O=C(Oc1cccc(NC2=NS(=O)(=O)c3ccccc32)c1)c1ccncc1`, the activation (% of control) is 92.7%. As to `O=C(Cc1nn[nH]n1)NCCC1=CCCCC1`, the activation (% of control) was 94.3%.

`COc1ccc2nc(SCc3ccccc3)nc(C)c2c1`: the activation (% of control) is 188% (active). In the case of `C=C(C)C(=O)Nc1cccc(C(C)=O)c1`, the activation (% of control) is 102%. As for `O=C(CN1CCSCC1)N/N=C/c1ccc(Cl)cc1`, the activation (% of control) is 107%.

In the case of `O=C(/C=C/c1ccco1)Nc1cccc(-c2nc3ccccc3[nH]2)c1`, the activation (% of control) was 119%.

With `O=C(NCc1ccccn1)c1cc(Br)ccc1Cl`, the activation (% of control) was 104%. In the case of `CCC(NC(=O)c1ccccc1NC(=O)c1ccccc1)C(=O)NNC(=O)CSc1nc2ccccc2o1` (stereo not given), the activation (% of control) was 94%. Under `Cc1ccccc1NCC(=O)N/N=C\c1ccc([N+](=O)[O-])s1` stands 92.7%. `CCOC(=O)C1(Cc2ccc(Cl)cc2)CCN(C(=O)C2=NNC(=O)CC2)CC1`: the activation (% of control) was 96.4%. With `COc1ccc2oc(-c3cccc(NC(=O)CSc4ccc(Cl)cc4)c3)nc2c1`, the activation (% of control) was 163% (active).

`N#CC(=C1SC=CS1)c1nc(-c2ccccc2)cs1`: the activation (% of control) is 133% (active).

For the compound `CCOc1ccc(C(C)=O)cc1CSc1nnc(-c2ccncc2)n1CCOC`, the activation (% of control) was 99.7%. For the compound `Cc1ccccc1NC(=S)NNC(=O)c1cccc(Br)c1`, the activation (% of control) was 104%. For the compound `CN(Cc1cccc2ncccc12)C(=O)CC1C(=O)NCCN1Cc1ccc(F)cc1` (stereo not given), the activation (% of control) was 98.1%. Take `CC(=O)Nc1ccc(NC(=O)COc2ncnc3ccccc23)cc1`: the activation (% of control) was 93.2%. Consider `Cc1cc(C)c2nc(NC(=O)C3CCCO3)sc2c1` (stereo not given), for which the activation (% of control) is 151% (active). Consider `O=C1/C(=C\c2ccccc2Cl)SC(=S)N1CCC(=O)N1CCCc2ccccc21`, for which the activation (% of control) is 98.2%.

For the compound `COc1cccc(CC2(CO)CCN(Cc3cnc(-c4cccc(C)c4)nc3)CC2)c1`, the activation (% of control) is 99.5%.

For `COc1ccccc1-c1nc(SC)n[nH]1`, the activation (% of control) was 103%. Then `O=C(Nc1cccc(O)c1)c1ccc(C(=O)c2ccccc2)o1`, with 113%.

In the case of `COc1ccc(-c2csc(NC(=O)COC(=O)Cc3ccc(Cl)cc3Cl)n2)cc1`, the activation (% of control) is 112%. Then `O=C(CSc1nnc(C2CC2)n1Cc1ccccc1)Nc1cccnc1Cl`, with 96.9%. Regarding `CCn1c(/C=C/c2ccc([N+](=O)[O-])o2)nc2ccccc2c1=O`, the activation (% of control) was 182% (active). On to `COc1ccc(-c2noc(CSc3ccc(C)cc3)n2)cc1`, for which the activation (% of control) is 102%. Take `CCC(O)C1CCN(Cc2cn(-c3ccc(OC)cc3)nc2-c2cccc(F)c2)CC1` (stereo not given): the activation (% of control) was 107%. For the compound `Cc1cccc(C)c1N1CCN(S(=O)(=O)N2CCCCC2)CC1`, the activation (% of control) is 96.7%. On to `Cc1ccc(NC(=O)Nc2ccc3oc(C)nc3c2)cc1`, for which the activation (% of control) is 177% (active). Then `O=c1c2c(ncn1Cc1ccccc1)nc1n2CCC1`, with 96.7%.
